{"source": "PubChem BioAssay AID504332", "about": "(National Center for Advancing Translational Sciences (NCATS), 2011)", "note": "“And” between values parts separate entries of the source, which are not always exact repeats. Identical values can stand only once. The whole screen tested about 350,000 compounds, of which about 31,000 (8.9%) were called active. Where a call stands in place of a potency, no number is given. Not shown: some 15% with an inconclusive outcome. Calls come from the whole dose curve; as a rule, active = well fitted inhibition curve with a large enough effect; inconclusive = small, poorly fitted or top-dose-only effect; inactive = no such curve, though single readings can be large or run the other way. For the sample, actives were picked, then their nearest neighbours and some compounds at random. Where a structure was tested more than once in an assay, its records may differ in their call. Potency is the fitted concentration of half-maximal effect.", "data": [{"molecular_target": "Histone-lysine N-methyltransferase EHMT2 (Homo sapiens) (UniProt Q96KQ7)", "sequence (Q96KQ7 913-1193 limits assumed)": "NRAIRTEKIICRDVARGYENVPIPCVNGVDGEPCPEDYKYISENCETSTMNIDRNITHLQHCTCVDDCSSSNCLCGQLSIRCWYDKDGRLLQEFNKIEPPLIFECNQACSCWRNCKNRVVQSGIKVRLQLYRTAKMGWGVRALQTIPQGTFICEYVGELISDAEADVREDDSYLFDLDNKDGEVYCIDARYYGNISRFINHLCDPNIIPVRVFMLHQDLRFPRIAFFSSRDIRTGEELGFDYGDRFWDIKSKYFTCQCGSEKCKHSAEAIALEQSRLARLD", "experiment": "qHTS Assay for Inhibitors of Histone Lysine Methyltransferase G9a; note: nearly all actives have a fitted effect of over 75% in size", "settings": "G9a H3K9 monomethylation, AlphaScreen, 2 h; series mostly up to 59 µM", "outline": "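Signal arises when biotinylated H3K9 peptide, once monomethylated, bridges streptavidin donor and antibody-captured acceptor beads. Enzyme at 20 nM was preincubated 15 min with test compounds; peptide 500 nM and SAM 20 uM then reacted for 2 h.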", "values": [{"smiles": "COc1ccc(OCc2ccc(-c3nc4ccccc4c(=O)n3N)o2)cc1", "activity, negative = inhibition": "14.4% [at 2.33 µM] (inactive)"}, {"smiles": "O=C(NCCS(=O)(=O)c1ccc(Br)cc1)c1ccccc1Cl", "activity, negative = inhibition": "37.8% [at 102 µM] (inactive)"}, {"smiles": "CCN(CC)C(=O)CSc1nc2ccsc2c(=O)n1Cc1ccccc1Cl", "Potency": "inactive"}, {"smiles": "COc1cc(OC)c(NC(=O)C2CCCN2C(=O)OCc2ccccc2)cc1Cl", "note": "(configuration not stated)", "Potency": "inactive"}, {"smiles": "COc1ccc2cc(S(=O)(=O)Nc3ccccn3)ccc2c1", "Potency": "inactive"}, {"smiles": "Cc1nc2nc(SCC(=O)Nc3cccc(F)c3)[nH]c2cc1Br", "Potency": "inactive"}, {"smiles": "CS(=O)(=O)Nc1cccc(C2=NN(C(=O)c3cccc(F)c3)C(c3cccs3)C2)c1", "note": "(configuration not stated)", "Potency": "inactive"}, {"smiles": "Cc1cc(-c2n[nH]c(=S)n2/N=C/c2ccco2)n[nH]1", "activity, negative = inhibition": "-104% [at 12.7 µM] (inactive)"}, {"smiles": "Cc1nn(-c2ccccc2)c2c1C(c1ccc(F)cc1)C(C#N)=C(N)O2", "note": "(configuration not stated)", "Potency": "50.1 µM (active)"}, {"smiles": "O=C(CSc1nnc(CNC(=O)c2ccccc2)n1-c1ccc(F)cc1)Nc1ccccc1F", "Potency": "inactive"}, {"smiles": "CCN(CC(=O)Nc1cccc(S(N)(=O)=O)c1)Cc1nc2ccccc2c(=O)[nH]1", "Potency": "inactive"}, {"smiles": "Cc1[nH]n(C(N)=S)c(=O)c1N=Nc1ccc(Cl)cc1Cl", "Potency": "44.7 µM (active)"}, {"smiles": "O=C(Nc1cc(Cl)cc(Cl)c1)C(NCCCO)c1ccccc1", "note": "(configuration not stated)", "activity, negative = inhibition": "1.16% [at 102 µM] (inactive)"}, {"smiles": "CC(=O)N/N=C/c1cc2c(cc1[N+](=O)[O-])OCO2", "Potency": "inactive"}, {"smiles": "CN(C)CCCNC(=O)c1ccc2[nH]c3ccccc3c2c1", "activity, negative = inhibition": "38.1% [at 0.501 µM] (inactive)"}, {"smiles": "CN(Cc1ccccc1F)C(=O)C(Cc1ccccc1)NC(=O)c1ccccc1", "note": "(configuration not stated)", "Potency": "inactive"}, {"smiles": "Nc1ccc(OCC(O)C[n+]2ccc(CCS(=O)(=O)[O-])cc2)cc1", "note": "(configuration not stated)", "Potency": "39.8 µM (active)"}, {"smiles": "Cc1csc(NC(=O)c2ccc(-c3ccc(Cl)cc3Cl)o2)n1", "Potency": "inactive"}, {"smiles": "CCCCc1ccc(NS(=O)(=O)c2cccc(C(=O)N3CCCN(C)CC3)c2)cc1", "Potency": "inactive"}, {"smiles": "CCOc1cc(C2c3c(-c4ccc(Br)cc4)n[nH]c3C(=O)N2c2ccc(Cl)cc2)ccc1O", "note": "(configuration not stated)", "Potency": "inactive"}, {"smiles": "Cc1oc(-c2ccccc2F)nc1CN1CCC(C(=O)NCCc2ccc(Cl)cc2)CC1", "Potency": "inactive"}, {"smiles": "CCOc1ccccc1NC(=S)NC(=O)CCc1ccccc1", "Potency": "inactive"}, {"smiles": "CCOc1cc(-c2cc(-c3ccc(NC(C)=O)cc3)nc(N)c2C#N)ccc1O", "Potency": "inactive"}, {"smiles": "COC(=O)C1=C(C)NC(=S)NC1c1ccc(OCC(=O)N2CC(C)OC(C)C2)c(OC)c1", "note": "(configuration not stated)", "activity, negative = inhibition": "-3.57% [at 12.7 µM] (inactive)"}, {"smiles": "Cc1ccc(/C=C(\\C#N)C(=O)Nc2cc(C)ccc2C)cc1", "Potency": "inactive"}, {"smiles": "COc1ccccc1Nc1ncc(C(C)=O)c(C)n1", "Potency": "inactive"}, {"smiles": "Cc1ccc(CNS(=O)(=O)c2ccc(C(=O)N(C)C)s2)cc1", "Potency": "inactive"}, {"smiles": "COc1ccc(OC)c(S(=O)(=O)Nc2c(C)nn(C)c2C)c1", "activity, negative = inhibition": "3.63% [at 12.7 µM] (inactive)"}, {"smiles": "CCOc1ccc(CC(=O)NC2CCN(Cc3ccccc3)CC2)cc1", "Potency": "inactive"}, {"smiles": "CC(C)NC(=O)NC(=O)COC(=O)c1ccc(NC(=O)CC#N)cc1", "Potency": "inactive"}, {"smiles": "O=S(=O)(O)c1nc2ccccc2n1Cc1ccc(Cl)cc1Cl", "Potency": "inactive"}, {"smiles": "CCOc1ccc(N2C(=O)CN(c3cccc4ccccc34)C2=S)cc1", "Potency": "inactive"}, {"smiles": "O=C(Nc1cc2ccccc2oc1=O)C1CCCCC1", "activity, negative = inhibition": "16.8% [at 102 µM] (inactive)"}, {"smiles": "CCOCCCNC(=O)C(NC(=O)CNC(=O)c1ccccc1)c1ccc(OC)cc1", "note": "(configuration not stated)", "Potency": "15.8 µM (active)"}, {"smiles": "Cc1csc(NC(=O)CSc2nc(=O)n(CCCN(C)C)c3c2CCC3)n1", "Potency": "inactive"}, {"smiles": "CC(=O)c1c(C)[nH]c(C(=O)N2CCN(S(=O)(=O)c3ccc(F)c(F)c3)CC2)c1C", "activity, negative = inhibition": "-26.5% [at 102 µM] (inactive)"}, {"smiles": "O=C(/C=C/c1ccccc1[N+](=O)[O-])OC1CCCCC1=O", "note": "(configuration not stated)", "activity, negative = inhibition": "-0.9% [at 102 µM] (inactive)"}, {"smiles": "Cc1cc(C)c(OCCN2CC(C)OC(C)C2)c(Br)c1", "note": "(configuration not stated)", "Potency": "8.91 µM (active)"}, {"smiles": "COc1ccc(-n2cc(-c3ccccc3)c3c(=S)nc[nH]c32)cc1", "Potency": "inactive"}, {"smiles": "COc1cc(OC)c(-n2c(C)cc(C=O)c2C)cc1Cl", "Potency": "inactive"}, {"smiles": "Cc1cccc(-c2nc3ccc(C(=O)NCCN4CCN(C)CC4)cc3nc2-c2cccc(C)c2)c1", "Potency": "70.8 µM (active)"}, {"smiles": "CCN(CC)CCCNC(=O)c1ccc2c(=O)n(Cc3ccc4c(c3)OCO4)c(=S)[nH]c2c1", "Potency": "31.6 µM (active)"}, {"smiles": "CCOC(=O)C1CCCN(C(=O)c2ccc(-n3ccc4ccccc43)s2)C1", "note": "(configuration not stated)", "Potency": "inactive"}, {"smiles": "Cc1cc(NS(=O)(=O)c2ccc(NC(=O)c3cccnc3)cc2)nc(C)n1", "Potency": "inactive"}, {"smiles": "CN1CCN(S(=O)(=O)c2cccc(C(=O)O)c2)CC1", "Potency": "inactive"}, {"smiles": "COc1ccc(Cl)cc1S(=O)(=O)N1CCC(O)(c2ccc(Cl)cc2)CC1", "Potency": "inactive"}, {"smiles": "CCOc1c(OC)cccc1C(=O)NCC1(c2ccccc2)CCCC1", "Potency": "inactive"}, {"smiles": "Cn1c(SCC(=O)N2CCCc3ccccc32)nc2ccccc2c1=O", "Potency": "inactive"}, {"smiles": "Cc1ccccc1C(=O)Nc1nnc(S(=O)(=O)N(C)c2ccc(Cl)cc2)s1", "Potency": "inactive"}, {"smiles": "CC(C)CC(=O)N1CCN(Cc2ccccc2Br)CC1", "Potency": "20 µM (active)"}, {"smiles": "COc1ccc(N(C)C(=O)C2CCN(S(=O)(=O)c3cc(Br)cc4c3N(C(C)=O)CC4)CC2)cc1", "Potency": "inactive"}, {"smiles": "CC(C)C12CN3CC(C(C)C)(CN(C1)C3c1ccc(OCc3ccccc3)cc1)C2=O", "note": "(configuration not stated)", "Potency": "inactive"}, {"smiles": "Cc1ccc(-c2csc(NC(=O)C3=COCCO3)n2)cc1C", "Potency": "56.2 µM (active)"}, {"smiles": "CC1CCC(NC(=O)c2ccc(N3CCCC3=O)cc2)CC1", "note": "(configuration not stated)", "Potency": "inactive"}, {"smiles": "CC(C)(C)OC(=O)Nc1ccc([C@@H](NC(=O)OC(C)(C)C)C(=O)OC(C)(C)C)cc1", "activity, negative = inhibition": "9.51% [at 0.501 µM] (inactive)"}, {"smiles": "Cc1oc2c(c1C(=O)Nc1ccc(F)c(F)c1)C1=NCCN1C=N2", "Potency": "inactive"}, {"smiles": "Cc1ccc(Nc2nc(CSc3nnc(-c4ccncc4)n3-c3ccccc3C)cs2)cc1", "Potency": "44.7 µM (active)"}, {"smiles": "Cc1ccccc1CN1C(=O)c2ccccc2Sc2ccc(C(=O)NCCCN3CCOCC3)cc21", "Potency": "inactive"}, {"smiles": "CCCCn1c(N)c(N(CCOC)C(=O)c2sc3ccccc3c2Cl)c(=O)[nH]c1=O", "activity, negative = inhibition": "0.384% [at 0.501 µM] (inactive)"}, {"smiles": "CCN(CC)S(=O)(=O)c1nnc(NC(=O)COc2ccccc2Cl)s1", "Potency": "2.82 µM (active)"}, {"smiles": "Cc1cccc(NC(=O)c2nc[nH]c2C(=O)NCC(=O)OCc2ccccc2)c1", "Potency": "inactive"}, {"smiles": "COc1ccc(CN2CCN(Cc3cn(C)nc3-c3ccccc3)CC2CCO)c(C)c1C", "note": "(configuration not stated)", "Potency": "inactive"}, {"smiles": "CC1CCc2c(sc3nc4n(c(=O)c23)CCS4)C1", "note": "(configuration not stated)", "Potency": "50.1 µM (active)"}, {"smiles": "COc1ccc(OC)c(NC(=O)CSC2=Nc3ccccc3C3=NC(CC(=O)NCc4ccc(F)cc4)C(=O)N23)c1", "note": "(configuration not stated)", "Potency": "inactive"}, {"smiles": "Cc1ccc(S(=O)(=O)NCCC(=O)NCc2ccc(Cl)cc2)cc1C", "Potency": "inactive"}, {"smiles": "COc1ccc(OC)c(CN2CCN(C(=O)CNC(=O)c3cc(C)cc(C)c3)CC2)c1", "Potency": "inactive"}, {"smiles": "CCOc1ccc(-c2nnc3ccc(SC)nn23)cc1", "Potency": "inactive"}, {"smiles": "O=c1[nH]c(SCc2ccccc2)nnc1-c1ccccc1", "Potency": "inactive"}, {"smiles": "CCN(C(=O)COC(=O)CCOc1cccc(C)c1)c1c(N)n(Cc2ccccc2)c(=O)[nH]c1=O", "Potency": "inactive"}, {"smiles": "O=C(CSc1nnc(-c2ccccc2F)o1)Nc1cccc(C(F)(F)F)c1", "Potency": "inactive"}, {"smiles": "CCc1ccc(-c2nc(SCC(=O)NC3CCCC3)n[nH]2)cc1", "Potency": "inactive"}, {"smiles": "COc1ccc(CCNc2ncnc3c2cnn3-c2ccc(C)cc2)cc1", "Potency": "inactive"}, {"smiles": "O=c1onc(-c2cccs2)n1Cc1ccccc1", "activity, negative = inhibition": "1.14% [at 12.7 µM] (inactive)"}, {"smiles": "CCN(CC(=O)Nc1ccccc1OC)C(=O)CC1CC2CCC1C2", "note": "(configuration not stated)", "Potency": "inactive"}, {"smiles": "CCN(C(=O)c1sc2cc(OC)ccc2c1Cl)c1ccccc1", "Potency": "inactive"}, {"smiles": "COc1ccc(CNC(=O)c2ccc(NS(=O)(=O)c3ccc4[nH]c(=O)[nH]c4c3)cc2)cc1OC", "activity, negative = inhibition": "19.8% [at 12.7 µM] (inactive)"}, {"smiles": "O=C(CC1N=C2c3ccccc3N=C(SCc3cccc(Cl)c3)N2C1=O)NCc1ccc2c(c1)OCO2", "note": "(configuration not stated)", "Potency": "inactive"}, {"smiles": "CCCCC(CC(C)O)c1n[nH]c(=S)n1-c1ccccc1", "note": "(configuration not stated)", "Potency": "5.01 µM (active)"}, {"smiles": "Oc1cc2c(cc1O)CN(C(=S)NCCc1ccc(Cl)cc1)CCC2", "Potency": "3.55 µM (active) and 2 µM (active) and 4.74 µM (active)"}, {"smiles": "CCOC(=O)N1CCN(CC(=O)Nc2cc(C)nn2-c2nc3ccccc3s2)CC1", "Potency": "inactive"}, {"smiles": "Nn1c(SCC(=O)Nc2nccs2)nnc1-c1ccco1", "Potency": "28.2 µM (active)"}, {"smiles": "COc1cc(-c2c(-c3ccc4c(c3)OCO4)noc2C)ccc1F", "activity, negative = inhibition": "73.1% [at 102 µM] (inactive)"}, {"smiles": "Cc1cccc(N2CCN(C(=O)c3ccc(Nc4nc5ccccc5n5nnnc45)cc3)CC2)c1C", "Potency": "inactive"}, {"smiles": "N#Cc1nc(-c2cccc3ccccc23)oc1N", "activity, negative = inhibition": "2.47% [at 2.33 µM] (inactive)"}, {"smiles": "Cc1ccccc1CN1CCC(CNC(=O)c2c(C)oc3ncnc(N4CCCCC4)c23)CC1", "Potency": "inactive"}, {"smiles": "COc1ccc(Cl)cc1NC(=O)CCC(=O)c1ccc(C)cc1", "Potency": "inactive"}, {"smiles": "CCOC(=O)N1CCN(C(=O)COc2ccc3oc4c(c3c2)CCCC4)CC1", "activity, negative = inhibition": "14.4% [at 2.33 µM] (inactive)"}, {"smiles": "CC1CCN(C(=S)c2cccc(O)c2)CC1", "Potency": "14.1 µM (active)"}, {"smiles": "O=S(=O)(NCCc1ccc(Cl)cc1)c1cccs1", "Potency": "inactive"}, {"smiles": "CC(NC(=O)c1ccc(N2CCNCC2)c([N+](=O)[O-])c1)C12CC3CC(CC(C3)C1)C2", "note": "(configuration not stated)", "Potency": "inactive"}, {"smiles": "CCN1C(=O)c2cccc3c(S(=O)(=O)Nc4ccccc4O)ccc1c23", "Potency": "44.7 µM (active)"}, {"smiles": "CC1=C(C/C=C(\\C)CCCC(C)CCCC(C)CCCC(C)C)C(=O)c2ccccc2C1=O", "note": "(configuration not stated)", "Potency": "inactive and 14.1 µM (active)"}]}]}
